For 17 compounds, outcome, Potency and viability change results are on record in PubChem BioAssay (NCATS).

Test [1] concerns the target ATP-dependent 6-phosphofructokinase (Trypanosoma brucei brucei) (UniProt O15648). As to the kind of experiment: qHTS Assay to Find Inhibitors of T. brucei phosphofructokinase: hit validation (AID 492961).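 Note: luminescence reports ADP formed as PFK phosphorylates fructose-6-phosphate with ATP; series mostly up to about 51 µM.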 The essentials:
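ADP-Glo luminescence read-out of ADP formed by 1.25 nM PFK from 0.1 mM ATP and 0.5 mM F6P (TEA pH 8.0, 45 min, RT). Compounds titrated; activity normalized to no-enzyme and full-enzyme controls.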
For orientation: qHTS replaces the single test concentration by a dilution series.

Test [2] deals with Thioredoxin reductase 1, cytoplasmic (Rattus norvegicus) (UniProt O89049). As to the kind of experiment: qHTS Assay for Inhibitors of Mammalian Selenoprotein Thioredoxin Reductase 1 (TrxR1) (AID 488773).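 Note: drop in NADPH fluorescence over an 8 min run after selenite addition; series mostly up to about 57 µM; nearly all actives have a fitted effect of over 40% in size.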 The conditions noted are these: Potency: inhibition. The essentials:
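Inhibition is scored from the loss of NADPH fluorescence between first and last reads of an 8-min kinetic run. Selenite (400 uM) was the substrate, added after 15 min compound preincubation at room temperature.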

For test [3], the target named is Flap endonuclease 1 (Homo sapiens) (UniProt P39748). As to the kind of experiment: qHTS Validation Assay for the Inhibitors of Human Flap endonuclease 1 (FEN1) (AID 488816). The procedure, abridged:
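qHTS format: compounds and 10 nM FEN1 incubated 15 min at room temperature before adding 50 nM substrate. Cleavage followed by reads at 0 and 15 min; normalized data fitted to a four-parameter Hill curve.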

Test [4] deals with M-phase phosphoprotein 8 (Homo sapiens) (UniProt Q99549). As to the kind of experiment: qHTS Validation Assay for Inhibitors for MPP8 Chromodomain Interactions with Methylated Histone Tails (AID 488949).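 Note: AlphaScreen signal from MPP8 chromodomain bound to biotinylated H3K9me3 peptide; top concentration of the series differs between compounds; nearly all actives have a fitted effect of over 55% in size.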 The essentials:
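MPP8 (50 nM) was preincubated with biotinylated H3(1-18)K9me3 peptide (50 nM) in PBS pH 7.4, 0.01% Tween-20 for 30 min at room temperature, then with compounds for 30 min; binding was detected by AlphaScreen.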

The target in test [5] is Chromobox protein homolog 1 (Homo sapiens) (UniProt P83916). As to the kind of experiment: qHTS Validation Assay for Inhibitors of HP1-beta Chromodomain Interactions with Methylated Histone Tails (AID 488953).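 Note: loss of AlphaScreen luminescence from HP1-beta binding biotinylated H3K9me3 peptide; series mostly up to about 110 µM; nearly all actives have a fitted effect of over 50% in size.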 The procedure, abridged: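 AlphaScreen proximity readout: streptavidin donor and Ni-chelate acceptor beads, 10 ug/mL final, 30 min dark, RT. Complex of 50 nM HP1-beta and 50 nM b-H3(1-18)K9me3 formed 30 min, then compound-treated 30 min; PBS pH 7.4/0.01% Tween-20.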

The target of test [6] is Methanococcus maripaludis chaperonin (MmCpn) (UniProt Q6LX38). The experiment in a line: High-Throughput Screening for Modulators of Cytosolic Chaperonin Activity: MmCpn Primary Screen (AID 488978).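 Note: 50 nM MmCpn enzyme hydrolysing 30 µM ATP at 37 °C.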 The procedure, abridged: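 MmCpn (50 nM final) was preincubated with compound 5 min at RT, then 30 uM ATP (final) was added and the reaction ran 10 min at 37C. ADP produced was detected by Transcreener HTRF (ex 320 nm; em 590/665 nm).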

For test [7], the target named is Transient receptor potential cation channel subfamily V member 1 (Homo sapiens) (UniProt Q8NER1). The experiment in a line: HTS Assay for Compounds that Act as Enhancers of the Vanilloid Receptor 1 (AID 488979). The essentials: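 Calcium influx kinetics via Fluo-8 (480/520 nm) in TRPV1-expressing cells, 2000/well cultured overnight at 35.5C. Compound-alone read 3 min (agonist phase), followed by EC20 capsaicin challenge for 2 min (enhancer phase).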

Test [8] has as its target D(1A) dopamine receptor (Homo sapiens) (UniProt P21728). As to the kind of experiment: HTS Assay for Allosteric Agonists of the Human D1 Dopamine Receptor: Primary Screen for Agonists (AID 488981). The procedure, abridged: (§1)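 Calcium flux in an inducible, force-coupled HEK293 Trex D1 line (overnight at 30 C): agonist mode is the 180 s kinetic read after compound; potentiator mode is the following 180 s read after dopamine at EC20.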

For test [9] the target is unchanged. As to the kind of experiment: HTS Assay for Allosteric Agonists of the Human D1 Dopamine Receptor: Primary Screen for Potentiators (AID 488982). The essentials: as §1
Test [10] shares this target. As to the kind of experiment: HTS Assay for Allosteric Agonists of the Human D1 Dopamine Receptor: Primary Screen for Antagonists (AID 488983).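 Note: calcium flux response to an EC80 dopamine challenge measured with no-wash dye; nearly all actives have a fitted effect of over 65% in size.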 The procedure, abridged: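 Calcium flux readout, no-wash dye, inducible HEK293 T-REx D1 line (force-coupled). Compound added after 10 s baseline, 180 s kinetic read; then dopamine at EC80, further 180 s read.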
A short description of test [11]: Nrf2 qHTS screen for inhibitors: Validation (AID 493153; active = well fitted inhibition curve with a large enough effect in the main read-out, with a control signal flat, not every such curve was filed as active). The conditions noted are these: Potency: luciferase luminescence; viability change: measured here: cytotoxicity max response. The essentials:
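Concentration-response test in A549 ARE_Fluc reporter cells (5% FBS OPTI-MEM), compound exposure 18-24 h at 37°C, 5% CO2. Cell viability measured first by CellTiter-Fluor fluorescence; ARE-driven luciferase luminescence then measured as Nrf2 activity.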

A short description of test [12]: qHTS for Inhibitors of Cell Surface uPA Generation: Validation Assay (AID 493164).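 Note: RAW 264.7 macrophage cells exposed to compound for 18 h.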 The procedure, abridged: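 Compounds are titrated over seven points (2.45 nM–38.3 uM final) onto pre-plated RAW 264.7 cells and incubated for 18 h. Retained intracellular ATP, measured with ATP-Lite, indicates blocked lethal factor entry.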
Test [13] can be described thus: Validation screen for small molecules that induce DNA re-replication in SW480 colon adenocarcinoma cells (AID 504364). The essentials: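 Read-out: total Hoechst intensity of nuclei by fluorescence scanning imager; hits raise the fraction of nuclei with elevated DNA content. Cells received compound for 48 hr at 37 C before a 40 min stain.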
In test [14] the target is Peptidyl-prolyl cis-trans isomerase NIMA-interacting 1 (Homo sapiens) (UniProt Q13526). As to the kind of experiment: qHTS Validation Assay to Find Inhibitors of Pin1 (AID 504536; active = well fitted inhibition curve with a large enough effect in the polarisation, with a control signal flat, not every such curve was filed as active; the % refers to the polarisation). The procedure, abridged: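 Fluorescence polarization competition: compounds (titration) displace HiFluor-488-labeled Pin1-1b peptide from Pin1 (0.3 uM final) in pH 7.5 HEPES buffer with DTT, 10 min at room temperature; %Activity normalized to no-enzyme wells, curves fitted.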

The target of test [15] is Phosphoglycerate kinase, glycosomal (Trypanosoma brucei brucei) (UniProt P07378). As to the kind of experiment: qHTS Validation Assay to Find Inhibitors of Phosphoglycerate Kinase (AID 504547). The essentials:
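Luminescence end-point (Kinase-Glo Plus, 10 min) after a 60 min room-temperature coupled reaction. GAPDH at 100nM final supplies 1,3-BPG to PGK. Buffer: 100mM TEA pH 7.6, 5mM MgCl2, 0.01% Tween-20. Wells lacking PGK served as controls.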

The target of test [16] is phosphoglycerate mutase (Leishmania major) (UniProt Q4Q090). As to the kind of experiment: qHTS Validation Assay to Find Inhibitors of Phosphoglycerate Mutase (AID 504548).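 Note: end-point luminescence from Kinase-GloPlus after the PGAM reaction; series mostly up to about 58 µM.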 The conditions noted are these: Potency: inhibition qHTS. The procedure, abridged: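 L. major PGAM (1.25nM final) was added to substrate buffer and pinned compound, incubated 45 minutes at room temperature, then Kinase-GloPlus added; luminescence read after 10 minutes. Buffer: 100 mM TEA pH 7.6, 5 mM MgCl2, 0.01% Tween-20.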

In test [17] the target is Ubiquitin carboxyl-terminal hydrolase 1 (Homo sapiens) (UniProt O94782). The experiment in a line: Inhibitors of USP1/UAF1: Pilot qHTS (AID 504865).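 Note: rhodamine fluorescence freed from ubiquitin-rhodamine substrate followed over time; top concentration of the series differs between compounds; nearly all actives have a fitted effect of over 35% in size.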 The essentials:
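USP1/UAF1 complex (1nM) preincubated with compound 15 min at room temperature, then Ub-Rho substrate (150nM final) added. Fluorescence read kinetically at 480/540 nm, 6 reads every 60 seconds. Buffer: 50mM HEPES pH 7.8, 0.5mM EDTA, 0.1 mg/ml BSA, 1mM TCEP, 0.01% Tween-20.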

Records with an inconclusive call do not appear. A call without a number means that no potency is given here. Calls of active or inactive are those of the source. Unless noted, calls come from the whole dose curve; as a rule, active = well fitted curve in the direction sought with a large enough effect; inconclusive = small, poorly fitted or top-dose-only effect, or another doubt; inactive = no such curve, though single readings can be large; an effect the other way counts as inactive or inconclusive.

ATP-dependent 6-phosphofructokinase (Trypanosoma brucei brucei), sequence (O15648 whole entry, looked up): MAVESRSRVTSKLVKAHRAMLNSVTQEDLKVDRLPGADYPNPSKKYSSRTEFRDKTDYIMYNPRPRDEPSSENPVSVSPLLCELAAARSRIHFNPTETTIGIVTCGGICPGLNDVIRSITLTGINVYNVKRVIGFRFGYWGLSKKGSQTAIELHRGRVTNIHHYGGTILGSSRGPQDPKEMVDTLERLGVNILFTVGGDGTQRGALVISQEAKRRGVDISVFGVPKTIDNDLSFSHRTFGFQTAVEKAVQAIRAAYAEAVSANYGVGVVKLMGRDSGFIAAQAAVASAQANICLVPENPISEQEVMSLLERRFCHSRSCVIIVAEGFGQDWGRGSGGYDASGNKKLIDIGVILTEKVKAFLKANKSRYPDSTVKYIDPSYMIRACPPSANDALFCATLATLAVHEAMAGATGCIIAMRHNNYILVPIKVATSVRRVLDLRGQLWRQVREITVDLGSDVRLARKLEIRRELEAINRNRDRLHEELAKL
Ubiquitin carboxyl-terminal hydrolase 1 (Homo sapiens), sequence (O94782 whole entry, looked up): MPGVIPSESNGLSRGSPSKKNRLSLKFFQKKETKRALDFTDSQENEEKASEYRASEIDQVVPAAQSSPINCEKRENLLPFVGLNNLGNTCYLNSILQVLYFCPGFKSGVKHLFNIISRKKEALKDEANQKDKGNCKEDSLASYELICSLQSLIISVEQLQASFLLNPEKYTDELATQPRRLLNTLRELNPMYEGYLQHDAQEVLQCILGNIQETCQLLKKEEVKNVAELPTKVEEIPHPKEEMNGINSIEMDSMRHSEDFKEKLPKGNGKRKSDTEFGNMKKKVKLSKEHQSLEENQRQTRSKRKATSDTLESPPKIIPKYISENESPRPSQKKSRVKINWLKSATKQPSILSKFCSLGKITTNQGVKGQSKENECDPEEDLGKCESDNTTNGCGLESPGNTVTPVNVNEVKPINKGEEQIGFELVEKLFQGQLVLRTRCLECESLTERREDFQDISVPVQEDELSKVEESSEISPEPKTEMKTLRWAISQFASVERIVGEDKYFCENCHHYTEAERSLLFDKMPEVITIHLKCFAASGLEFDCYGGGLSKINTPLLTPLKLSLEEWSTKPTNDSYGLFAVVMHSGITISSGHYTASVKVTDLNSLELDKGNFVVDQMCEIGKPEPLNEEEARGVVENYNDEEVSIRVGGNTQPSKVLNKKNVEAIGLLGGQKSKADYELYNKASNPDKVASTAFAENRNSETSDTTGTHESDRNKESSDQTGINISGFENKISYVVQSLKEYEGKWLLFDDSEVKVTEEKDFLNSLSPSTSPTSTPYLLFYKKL
D(1A) dopamine receptor (Homo sapiens), sequence (P21728 whole entry, looked up): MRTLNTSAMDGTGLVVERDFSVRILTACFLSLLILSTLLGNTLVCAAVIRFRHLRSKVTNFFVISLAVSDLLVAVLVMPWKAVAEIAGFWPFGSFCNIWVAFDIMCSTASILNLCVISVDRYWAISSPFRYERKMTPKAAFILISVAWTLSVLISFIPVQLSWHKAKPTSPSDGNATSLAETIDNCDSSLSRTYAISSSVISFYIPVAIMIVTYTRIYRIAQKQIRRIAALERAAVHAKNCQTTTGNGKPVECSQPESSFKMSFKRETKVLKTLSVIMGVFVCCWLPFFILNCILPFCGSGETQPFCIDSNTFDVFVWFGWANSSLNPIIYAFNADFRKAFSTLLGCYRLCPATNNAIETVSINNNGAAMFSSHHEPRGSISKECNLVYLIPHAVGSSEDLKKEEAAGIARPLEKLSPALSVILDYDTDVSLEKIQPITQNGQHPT
M-phase phosphoprotein 8 (Homo sapiens), sequence (Q99549 whole entry, looked up): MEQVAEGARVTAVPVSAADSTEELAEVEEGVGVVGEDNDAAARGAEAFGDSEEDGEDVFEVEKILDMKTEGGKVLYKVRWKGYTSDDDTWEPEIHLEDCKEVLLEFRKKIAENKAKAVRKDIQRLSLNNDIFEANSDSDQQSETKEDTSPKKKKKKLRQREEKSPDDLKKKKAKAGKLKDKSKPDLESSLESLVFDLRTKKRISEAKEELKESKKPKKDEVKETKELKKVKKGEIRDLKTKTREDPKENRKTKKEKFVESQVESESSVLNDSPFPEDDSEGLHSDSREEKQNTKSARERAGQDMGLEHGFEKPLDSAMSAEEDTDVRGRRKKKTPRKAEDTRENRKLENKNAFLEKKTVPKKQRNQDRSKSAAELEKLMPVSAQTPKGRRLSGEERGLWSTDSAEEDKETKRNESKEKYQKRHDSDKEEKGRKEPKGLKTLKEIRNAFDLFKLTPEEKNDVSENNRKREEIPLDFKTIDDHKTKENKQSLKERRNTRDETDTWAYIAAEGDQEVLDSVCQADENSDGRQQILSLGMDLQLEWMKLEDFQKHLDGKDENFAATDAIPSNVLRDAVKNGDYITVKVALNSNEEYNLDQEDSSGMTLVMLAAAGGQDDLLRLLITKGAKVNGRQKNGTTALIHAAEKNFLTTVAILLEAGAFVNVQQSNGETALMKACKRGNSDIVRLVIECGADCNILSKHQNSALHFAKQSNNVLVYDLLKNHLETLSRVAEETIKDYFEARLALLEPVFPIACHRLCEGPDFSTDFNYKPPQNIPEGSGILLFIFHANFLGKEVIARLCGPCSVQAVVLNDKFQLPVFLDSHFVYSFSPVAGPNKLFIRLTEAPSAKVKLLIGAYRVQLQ
Flap endonuclease 1 (Homo sapiens), sequence (P39748 whole entry, looked up): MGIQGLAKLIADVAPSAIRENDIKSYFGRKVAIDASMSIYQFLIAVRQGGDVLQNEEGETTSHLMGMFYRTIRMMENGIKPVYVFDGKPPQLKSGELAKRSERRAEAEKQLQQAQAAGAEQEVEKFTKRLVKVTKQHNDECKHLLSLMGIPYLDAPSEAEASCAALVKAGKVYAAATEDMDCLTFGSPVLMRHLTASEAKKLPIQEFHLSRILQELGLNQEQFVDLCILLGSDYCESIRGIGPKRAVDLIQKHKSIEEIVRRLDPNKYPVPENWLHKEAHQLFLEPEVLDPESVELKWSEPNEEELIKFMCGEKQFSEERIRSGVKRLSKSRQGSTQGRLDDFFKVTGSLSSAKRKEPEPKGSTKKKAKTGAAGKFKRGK
Thioredoxin reductase 1, cytoplasmic (Rattus norvegicus), sequence (O89049 whole entry, looked up): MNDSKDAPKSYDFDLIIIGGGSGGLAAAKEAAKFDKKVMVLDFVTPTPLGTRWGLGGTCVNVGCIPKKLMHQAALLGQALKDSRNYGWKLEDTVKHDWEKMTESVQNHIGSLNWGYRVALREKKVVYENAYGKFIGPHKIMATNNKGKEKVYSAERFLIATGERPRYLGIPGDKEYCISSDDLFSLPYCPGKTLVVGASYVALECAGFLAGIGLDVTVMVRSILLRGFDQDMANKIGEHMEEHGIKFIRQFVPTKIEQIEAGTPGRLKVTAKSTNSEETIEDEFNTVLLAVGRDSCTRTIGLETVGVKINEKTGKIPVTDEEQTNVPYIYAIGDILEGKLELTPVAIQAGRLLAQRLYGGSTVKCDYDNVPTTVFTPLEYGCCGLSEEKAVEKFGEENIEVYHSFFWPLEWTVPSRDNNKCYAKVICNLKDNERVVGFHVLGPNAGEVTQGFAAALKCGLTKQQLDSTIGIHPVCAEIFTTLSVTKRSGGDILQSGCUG
Chromobox protein homolog 1 (Homo sapiens), sequence (P83916 whole entry, looked up): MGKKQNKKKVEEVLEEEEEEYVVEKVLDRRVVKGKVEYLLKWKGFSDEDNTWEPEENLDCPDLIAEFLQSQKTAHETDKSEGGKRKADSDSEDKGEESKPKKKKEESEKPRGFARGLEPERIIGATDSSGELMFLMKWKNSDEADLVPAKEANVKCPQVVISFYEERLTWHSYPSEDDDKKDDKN
phosphoglycerate mutase (Leishmania major), sequence (Q4Q090 1-553): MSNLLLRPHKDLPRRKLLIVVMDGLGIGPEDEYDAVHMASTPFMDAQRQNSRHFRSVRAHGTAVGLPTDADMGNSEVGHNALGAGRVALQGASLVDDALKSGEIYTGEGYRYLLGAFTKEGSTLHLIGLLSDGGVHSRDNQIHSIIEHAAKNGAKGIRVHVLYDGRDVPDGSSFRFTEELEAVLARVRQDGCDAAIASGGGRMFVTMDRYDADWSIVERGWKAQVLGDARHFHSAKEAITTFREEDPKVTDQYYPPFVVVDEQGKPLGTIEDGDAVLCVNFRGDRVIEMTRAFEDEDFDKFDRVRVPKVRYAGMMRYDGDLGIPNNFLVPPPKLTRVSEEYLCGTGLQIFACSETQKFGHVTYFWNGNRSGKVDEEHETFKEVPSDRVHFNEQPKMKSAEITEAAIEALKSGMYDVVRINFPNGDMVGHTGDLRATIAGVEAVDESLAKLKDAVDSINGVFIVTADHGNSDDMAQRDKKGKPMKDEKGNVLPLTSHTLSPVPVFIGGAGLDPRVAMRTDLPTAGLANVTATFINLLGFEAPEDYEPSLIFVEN
Peptidyl-prolyl cis-trans isomerase NIMA-interacting 1 (Homo sapiens), sequence (Q13526 whole entry, looked up): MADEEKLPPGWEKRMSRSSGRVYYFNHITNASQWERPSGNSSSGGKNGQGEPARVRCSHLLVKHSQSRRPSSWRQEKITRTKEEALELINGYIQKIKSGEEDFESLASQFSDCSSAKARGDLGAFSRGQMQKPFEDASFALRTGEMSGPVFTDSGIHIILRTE
Phosphoglycerate kinase, glycosomal (Trypanosoma brucei brucei), sequence (P07378 whole entry, looked up): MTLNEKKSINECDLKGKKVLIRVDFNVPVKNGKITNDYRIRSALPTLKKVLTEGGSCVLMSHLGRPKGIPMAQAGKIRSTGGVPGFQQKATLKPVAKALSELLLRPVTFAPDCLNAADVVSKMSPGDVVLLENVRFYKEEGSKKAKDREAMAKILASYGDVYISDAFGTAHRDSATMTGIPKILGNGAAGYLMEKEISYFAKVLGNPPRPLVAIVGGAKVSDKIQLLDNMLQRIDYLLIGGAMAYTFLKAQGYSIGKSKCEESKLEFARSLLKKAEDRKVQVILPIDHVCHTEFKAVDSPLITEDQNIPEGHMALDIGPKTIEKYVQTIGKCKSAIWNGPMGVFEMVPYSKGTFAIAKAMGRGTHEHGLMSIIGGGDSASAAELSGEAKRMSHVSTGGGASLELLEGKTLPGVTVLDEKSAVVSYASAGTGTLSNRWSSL

With `CC1(C)CCC(C)(C)c2cc(NC(=O)c3ccc(C(=O)O)cc3)ccc21`, in test [1], the compound was classed as inactive.

With `NNc1nncc2ccccc12`, the Potency result in test [2], in [3], in test [4], in test [5], in test [9] and in [10] was “inactive” each time. Besides, the Potency result in test [11], in test [13], in test [15], in test [16] and in test [17] was “inactive” each time. Moreover, the compound was called inactive in test [6], in test [7], in test [8], in test [1], in test [12] and in [14]. Further, in [11], the viability change was -2.74%.

With `CC(C)[C@H](N)C(=O)OCCOCn1cnc2c(=O)[nH]c(N)nc21`, the call in [1] was inactive. Also, the Potency entry in [17] was “inactive”.

On to `CN1C(C(=O)Nc2ccccn2)=C(O)c2sccc2S1(=O)=O`, for which, in test [1], the call was inactive. The Potency entry in test [17] was “inactive”.

In the case of `Nc1cccc2c1CN(C1CCC(=O)NC1=O)C2=O` (stereo not drawn), the result in [1] was inactive. The Potency entry in test [17] was “inactive”.

On to `COC(=O)C1=C(C)NC(C)=C(C(=O)OCCCN2CCC(c3ccccc3)(c3ccccc3)CC2)C1c1cccc([N+](=O)[O-])c1` (stereo not drawn), for which the compound was classed as inactive in [1].

Take `Oc1ccc(OCc2ccccc2)cc1`: in test [1], the result was inactive. In [17], the Potency result was “inactive”.

With `O=C(O)CCNC(=O)c1ccc(N=Nc2ccc(O)c(C(=O)O)c2)cc1`, in [1], the compound was called inactive.

As to `CS(=O)(=O)OCCCCOS(C)(=O)=O`, the result in [1] was inactive. Besides, in [17], the Potency entry is “inactive”.

With `CCCCc1ccc2nc(NC(=O)OC)[nH]c2c1`, the call in test [1] was inactive. Also, the Potency result in [17] was “inactive”.

Consider `CCN(CC)CCOc1ccc(Cc2ccccc2)cc1`, for which the outcome in test [1] was inactive. Moreover, in test [17], the Potency entry was “inactive”.

Take `Cc1cccc(C)c1OCC(=O)N[C@@H](Cc1ccccc1)[C@@H](O)C[C@H](Cc1ccccc1)NC(=O)[C@H](C(C)C)N1CCCNC1=O`: the compound was classed as inactive in test [1].

Take `CCCCC(CC)COC(=O)C(C#N)=C(c1ccccc1)c1ccccc1` (stereo not drawn): the compound was classed as inactive in test [1].

With `CN(C)CCc1c[nH]c2ccc(Cn3cncn3)cc12`, in [1], the call was inactive. Further, the Potency result in [17] was “inactive”.

On to `CCOC(=O)c1c(C)n(C)c2ccc(O)cc12`, for which the call in test [1] was inactive. Further, the Potency result in [17] was “inactive”.

On to `Clc1ccc(C(Cn2ccnc2)OCc2ccsc2Cl)c(Cl)c1` (stereo not drawn), for which the outcome in [1] was inactive.

Regarding `CCCCN(CCCC)CCC(O)c1cc2c(Cl)cc(Cl)cc2c2cc(C(F)(F)F)ccc12` (stereo not drawn), the compound was called inactive in [1].
